The values that follow come from PubChem BioAssay (EPA / NIEHS).

The nature of assay [1]: ATG_E_Box_CIS: Attagene CIS-FACTORIAL HepG2 Assay for human Enhancer Box (E-box) (AID 2282936). Conditions: HepG2 E-box cis-reporter transcription, actives raise or lower the signal. The method, boiled down: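 DMSO served as negative control and baseline for bidirectional fitting. Human hepatoma HepG2 cells, transiently transfected with cis-reporter constructs, were dosed 24 h; reporter mRNA read by RT-PCR and capillary electrophoresis.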

The nature of assay [2]: ATG_M_61_CIS: Attagene CIS-FACTORIAL HepG2 Assay for M61 Transcription Factor (Internal Marker) (AID 2282937). Conditions: HepG2 Attagene CIS-FACTORIAL M61 internal marker reporter; actives raise or lower the signal. In short, it runs like this:
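HepG2 cells transiently transfected with multiplexed cis-promoter reporter units reporting endogenous transcription factor activity, measured 24 h after dosing. Reporter mRNA quantified by RT-PCR and capillary electrophoresis; bidirectional fit against DMSO baseline.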

The nature of assay [3]: ATG_EGR_CIS: Attagene CIS-FACTORIAL HepG2 Assay for human Early Growth Response 1 (EGR1) (AID 2282938). The settings on record: HepG2 Attagene CIS-FACTORIAL EGR reporter mRNA; actives raise or lower the signal. The method, boiled down:
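HepG2 cells transiently transfected with cis-element-driven multiplexed reporter units, dosed for 24 h. EGR1-element reporter mRNA quantified by RT-PCR, 6-FAM labelling, HpaI digestion and capillary electrophoresis; bidirectional fit versus DMSO.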

The nature of assay [4]: ATG_M_19_CIS: Attagene CIS-FACTORIAL HepG2 Assay for M19 Transcription Factor (Internal Marker) (AID 2282939). Conditions: HepG2 Attagene CIS-FACTORIAL M19 internal marker reporter; actives raise or lower the signal. The method, boiled down: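 Following a 24 h exposure, RNA from transfected HepG2 cells was reverse-transcribed, PCR-amplified with reporter-specific primers, end-labelled with 6-FAM and HpaI-digested before capillary separation. Values represent gain or loss versus DMSO.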

The nature of assay [5]: ATG_ERE_CIS: Attagene CIS-FACTORIAL HepG2 Assay for Estrogen Response Element (ERE) (AID 2282940). The settings on record: HepG2 ERE cis-reporter, Attagene RNA transcript; actives raise or lower the signal. The method, boiled down: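 HepG2, transient cis-reporter units, 24 h exposure. RNA isolated, oligo(dT) RT, reporter-specific PCR, FAM extension, HpaI cut, CE detection. Gain/loss-of-signal vs DMSO.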

The nature of assay [6]: ATG_Ets_CIS: Attagene CIS-FACTORIAL HepG2 Assay for human Erythroblast Transformation Specific (ETS) (AID 2282941). Conditions: HepG2 ETS cis-reporter transcription, actives raise or lower the signal. In short, it runs like this: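 HepG2 cells transfected with multiple cis-regulated reporter units measuring endogenous ETS-driven transcription, 24 h after dosing. Reporter mRNA quantified by RT-PCR with capillary electrophoresis; bidirectional fit relative to DMSO.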

Assay [7] has as its target Hepatocyte nuclear factor 3-beta (Homo sapiens) (UniProt Q9Y261). Put plainly: ATG_FoxA2_CIS: Attagene CIS-FACTORIAL HepG2 Assay for human Forkhead box A2 (FOXA2) (AID 2282942). Conditions: HepG2 cis-reporter transcription factor activity, 24 h; actives raise or lower the signal. In short, it runs like this:
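HepG2 transiently transfected with a multiplexed cis-promoter reporter library read endogenous FOXA2 activity. After 24 h compound exposure, reporter mRNA was quantified by RT-PCR, HpaI digestion and capillary electrophoresis. Bidirectional fit against DMSO.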

Assay [8] in a line: ATG_FoxO_CIS: Attagene CIS-FACTORIAL HepG2 Assay for human Forkhead box O (FoxO) (AID 2282943). Conditions: HepG2 Attagene cis-reporter, FoxO element, mRNA; actives raise or lower the signal. The method, boiled down:
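Endogenous transcription factor activity read from multiplexed cis-promoter reporter transcripts in transiently transfected HepG2, 24 h after dosing. Reporter RNA measured via RT-PCR plus capillary electrophoresis of FAM-labeled products; gain or loss relative to DMSO.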

Assay [9] in a line: ATG_GATA_CIS: Attagene CIS-FACTORIAL HepG2 Assay for human GATA Binding Protein (AID 2282944). Conditions: HepG2 GATA cis-element reporter, Attagene multiplex mRNA; actives raise or lower the signal. The method, boiled down: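 DMSO serves as negative control and baseline for bidirectional fitting of reporter mRNA changes. HepG2 cells bearing transiently transfected cis-promoter reporters were exposed 24 h; transcripts detected via RT-PCR and capillary electrophoresis.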

Assay [10] in a line: ATG_GLI_CIS: Attagene CIS-FACTORIAL HepG2 Assay for human Zinc Finger Protein GLI1 (AID 2282945). Conditions: HepG2, Attagene cis-factorial reporter mRNA, GLI element; actives raise or lower the signal. The method, boiled down:
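Bidirectional curve fits relative to DMSO, using reporter mRNA levels from RT-PCR plus capillary electrophoresis. Cells were HepG2 transiently carrying cis-regulated reporter constructs, harvested 24 h after dosing.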

The target of assay [11] is Bile acid receptor (Homo sapiens) (UniProt Q96RI1). Description: ATG_IR1_CIS: Attagene CIS-FACTORIAL HepG2 Assay for human Nuclear Receptor Subfamily 1 Group H Member 4 (NR1H4), IR1 submotif (AID 2282946). The settings on record: IR1 reporter transcription, actives raise or lower the signal. In short, it runs like this: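 Cells (human HepG2) carry transiently transfected cis-promoter reporter transcription units. Compounds are incubated 24 h, total RNA is reverse-transcribed and amplified, and labelled fragments are resolved by capillary electrophoresis. Curves use DMSO as baseline.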
Sequence of Bile acid receptor (Homo sapiens) (Q96RI1 whole entry, looked up, the tested form may be a part): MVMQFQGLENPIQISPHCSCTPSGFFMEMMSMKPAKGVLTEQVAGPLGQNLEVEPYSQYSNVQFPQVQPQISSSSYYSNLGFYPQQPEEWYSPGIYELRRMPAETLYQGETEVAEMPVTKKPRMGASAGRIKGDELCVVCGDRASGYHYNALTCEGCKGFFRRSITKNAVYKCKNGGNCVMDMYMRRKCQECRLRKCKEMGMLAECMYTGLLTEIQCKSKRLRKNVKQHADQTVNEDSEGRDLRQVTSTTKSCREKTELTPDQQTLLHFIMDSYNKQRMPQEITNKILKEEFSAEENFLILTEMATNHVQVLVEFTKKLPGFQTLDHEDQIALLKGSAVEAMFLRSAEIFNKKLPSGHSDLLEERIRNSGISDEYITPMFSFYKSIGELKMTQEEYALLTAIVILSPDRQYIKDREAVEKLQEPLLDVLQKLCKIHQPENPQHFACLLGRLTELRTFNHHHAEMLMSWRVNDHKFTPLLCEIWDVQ

Assay [12] can be described thus: ATG_GRE_CIS: Attagene CIS-FACTORIAL HepG2 Assay for human Glucocorticoid Response Elements (GRE) (AID 2282947). Conditions: HepG2 GRE cis-reporter, Attagene multiplex mRNA; actives raise or lower the signal. The method, boiled down: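 Assay uses human hepatoma HepG2 cells transfected with cis-promoter reporter units, exposed 24 h. mRNA from reporters detected by RT-PCR plus capillary electrophoresis; DMSO serves as negative control and baseline.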

Assay [13] is described as follows: ATG_ISRE_CIS: Attagene CIS-FACTORIAL HepG2 Assay for human Interferon Regulatory Factor 1 (IRF1) binding to an Interferon-Stimulated Response Element (ISRE) (AID 2282948). The settings on record: HepG2 ISRE cis-reporter (Attagene), mRNA transcription readout; actives raise or lower the signal. In short, it runs like this: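 Transiently transfected HepG2 cells carrying cis-element reporter units, dosed 24 hours. Reporter mRNA quantified by RT-PCR, fluorescent primer extension, HpaI digestion and capillary electrophoresis. Bidirectional fitting relative to DMSO.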

The nature of assay [14]: ATG_M_32_CIS: Attagene CIS-FACTORIAL HepG2 Assay for M32 Transcription Factor (Internal Marker) (AID 2282949).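 Further: background control marker of the multiplexed CIS panel rather than a real target.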 The settings on record: HepG2 Attagene cis-factorial M32 reporter, mRNA; actives raise or lower the signal. The method, boiled down:
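Following 24 h chemical exposure of HepG2 cells transiently expressing cis-promoter reporter constructs, reporter transcript levels were determined by RT-PCR with fluorescent labelling and capillary electrophoresis, then fitted bidirectionally against DMSO.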

Assay [15] can be described thus: ATG_M_06_CIS: Attagene CIS-FACTORIAL HepG2 Assay for M06 Transcription Factor (Internal Marker) (AID 2282950). Conditions: HepG2 Attagene CIS-FACTORIAL M06 internal marker reporter; actives raise or lower the signal. The method, boiled down: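 Fluorescence-labelled RT-PCR products from cis-promoter reporter units, cut with HpaI and resolved by capillary electrophoresis, give the signal. Cells are human HepG2, dosed for 24 h. Serves as background control, fitted relative to DMSO.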

Assay [16] addresses Hypoxia-inducible factor 1-alpha (Homo sapiens) (UniProt Q16665). Put plainly: ATG_HIF1a_CIS: Attagene CIS-FACTORIAL HepG2 Assay for human Hypoxia Inducible Factor 1 (HIF1A) (AID 2282951). Conditions: HepG2 Attagene cis-factorial HIF1a reporter transcription; actives raise or lower the signal. In short, it runs like this: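 HepG2 cells transiently transfected with multiple cis-regulated reporter transcription units measure endogenous transcription factor activity. After 24 h exposure, reporter mRNA is quantified by RT-PCR with 6-FAM labelling, HpaI digestion and capillary electrophoresis. Bidirectional fitting against DMSO.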

Assay [17] deals with Hepatocyte nuclear factor 6 (Homo sapiens) (UniProt Q9UBC0). Description: ATG_HNF6_CIS: Attagene CIS-FACTORIAL HepG2 Assay for human Hepatocyte Nuclear Factor 6 (HNF6) (AID 2282952). Conditions: HepG2 Attagene cis-factorial HNF6 reporter transcription; actives raise or lower the signal. The method, boiled down:
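HepG2 cells transiently transfected with cis-element-driven multiple reporter transcription units, dosed 24 h; reporter mRNA quantified by RT-PCR, FAM primer extension, HpaI digestion and capillary electrophoresis; bidirectional fit versus DMSO baseline.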

In assay [18] the target is Heat shock factor protein 1 (Homo sapiens) (UniProt Q00613). Put plainly: ATG_HSE_CIS: Attagene CIS-FACTORIAL HepG2 Assay for human Heat Shock Transcription Factor 1 (HSE) (AID 2282953). Conditions: HepG2 HSE cis-reporter, Attagene RNA transcription; actives raise or lower the signal. In short, it runs like this:
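After a 24 h incubation with test chemical, transfected HepG2 cells were harvested for RNA; reporter transcripts were measured by RT-PCR and capillary electrophoresis. Values reflect gain or loss of signal relative to DMSO.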

Assay [19] can be described thus: ATG_MRE_CIS: Attagene CIS-FACTORIAL HepG2 Assay for human Metal Responsive Element (MRE) (AID 2282954). The settings on record: HepG2 MRE cis-reporter transcription, Attagene multiplex; actives raise or lower the signal. The method, boiled down: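 After a 24 h chemical exposure, transiently transfected HepG2 cells yield RNA whose reporter sequences are amplified, FAM-labelled and sized by capillary electrophoresis. Curves are fitted bidirectionally relative to DMSO.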

Assay [20] in a line: ATG_PBREM_CIS: Attagene CIS-FACTORIAL HepG2 Assay for human Phenobarbital-responsive Enhancer Module (PBREM) (AID 2282955). Conditions: HepG2 PBREM cis-reporter, Attagene multiplexed transcription; actives raise or lower the signal. The method, boiled down:
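HepG2 cells transiently transfected with multiple cis-regulated reporter units measure endogenous transcription factor activity; 24 h compound exposure. Reporter mRNA quantified by RT-PCR, fluorescent labelling, HpaI digestion and capillary electrophoresis; bidirectional fit versus DMSO.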

Calls of active or inactive are those of the source. How the source made its calls: active means hit-call score of the fitted dose curve at least 0.9, where 1 is the maximum; inactive means score below 0.9.

Sequence of Hepatocyte nuclear factor 3-beta (Homo sapiens) (Q9Y261 whole entry, looked up): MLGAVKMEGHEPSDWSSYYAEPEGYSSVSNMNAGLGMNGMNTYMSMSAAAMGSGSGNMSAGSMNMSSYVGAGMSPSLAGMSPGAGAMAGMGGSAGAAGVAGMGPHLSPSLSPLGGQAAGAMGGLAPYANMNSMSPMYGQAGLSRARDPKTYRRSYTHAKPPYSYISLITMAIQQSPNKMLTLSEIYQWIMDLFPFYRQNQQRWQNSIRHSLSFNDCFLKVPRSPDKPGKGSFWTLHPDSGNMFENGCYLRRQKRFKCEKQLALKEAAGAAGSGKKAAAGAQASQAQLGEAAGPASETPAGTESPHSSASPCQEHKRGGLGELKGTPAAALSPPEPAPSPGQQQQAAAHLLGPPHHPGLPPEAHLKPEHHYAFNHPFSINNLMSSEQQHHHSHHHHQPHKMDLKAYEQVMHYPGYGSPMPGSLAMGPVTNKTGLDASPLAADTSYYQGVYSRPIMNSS
Sequence of Hepatocyte nuclear factor 6 (Homo sapiens) (Q9UBC0 whole entry, looked up): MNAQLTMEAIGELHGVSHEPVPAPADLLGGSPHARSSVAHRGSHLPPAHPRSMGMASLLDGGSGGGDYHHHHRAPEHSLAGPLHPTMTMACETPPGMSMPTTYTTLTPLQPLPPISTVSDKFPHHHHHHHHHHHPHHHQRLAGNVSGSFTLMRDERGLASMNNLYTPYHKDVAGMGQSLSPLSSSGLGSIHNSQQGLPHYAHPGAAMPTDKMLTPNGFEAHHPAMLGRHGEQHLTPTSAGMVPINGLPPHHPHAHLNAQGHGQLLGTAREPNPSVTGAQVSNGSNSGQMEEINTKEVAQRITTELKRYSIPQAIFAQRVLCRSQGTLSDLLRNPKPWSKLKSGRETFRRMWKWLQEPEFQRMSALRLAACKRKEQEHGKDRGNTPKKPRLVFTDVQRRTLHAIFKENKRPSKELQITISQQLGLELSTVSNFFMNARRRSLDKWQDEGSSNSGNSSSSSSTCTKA
Sequence of Hypoxia-inducible factor 1-alpha (Homo sapiens) (Q16665 whole entry, looked up): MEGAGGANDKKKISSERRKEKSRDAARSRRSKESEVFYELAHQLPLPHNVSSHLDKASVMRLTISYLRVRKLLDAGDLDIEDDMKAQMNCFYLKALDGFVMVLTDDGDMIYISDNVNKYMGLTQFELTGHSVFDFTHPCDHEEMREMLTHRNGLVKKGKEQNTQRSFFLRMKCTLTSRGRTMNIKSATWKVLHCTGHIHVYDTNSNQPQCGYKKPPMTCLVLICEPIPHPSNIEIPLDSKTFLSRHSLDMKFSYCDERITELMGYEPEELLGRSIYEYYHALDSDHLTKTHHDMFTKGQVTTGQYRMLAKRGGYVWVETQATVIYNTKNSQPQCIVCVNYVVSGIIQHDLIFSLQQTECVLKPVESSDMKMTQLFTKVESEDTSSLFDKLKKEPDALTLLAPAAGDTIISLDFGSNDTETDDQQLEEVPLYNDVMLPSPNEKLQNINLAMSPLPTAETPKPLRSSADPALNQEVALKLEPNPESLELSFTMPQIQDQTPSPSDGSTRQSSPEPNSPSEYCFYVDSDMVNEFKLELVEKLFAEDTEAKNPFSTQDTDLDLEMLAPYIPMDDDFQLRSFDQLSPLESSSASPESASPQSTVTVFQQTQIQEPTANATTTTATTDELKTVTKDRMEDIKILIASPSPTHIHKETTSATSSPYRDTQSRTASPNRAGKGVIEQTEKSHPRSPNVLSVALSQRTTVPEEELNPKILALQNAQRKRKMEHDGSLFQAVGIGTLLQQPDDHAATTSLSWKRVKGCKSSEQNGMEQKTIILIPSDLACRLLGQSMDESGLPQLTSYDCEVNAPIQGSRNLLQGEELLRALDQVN
Sequence of Heat shock factor protein 1 (Homo sapiens) (Q00613 whole entry, looked up): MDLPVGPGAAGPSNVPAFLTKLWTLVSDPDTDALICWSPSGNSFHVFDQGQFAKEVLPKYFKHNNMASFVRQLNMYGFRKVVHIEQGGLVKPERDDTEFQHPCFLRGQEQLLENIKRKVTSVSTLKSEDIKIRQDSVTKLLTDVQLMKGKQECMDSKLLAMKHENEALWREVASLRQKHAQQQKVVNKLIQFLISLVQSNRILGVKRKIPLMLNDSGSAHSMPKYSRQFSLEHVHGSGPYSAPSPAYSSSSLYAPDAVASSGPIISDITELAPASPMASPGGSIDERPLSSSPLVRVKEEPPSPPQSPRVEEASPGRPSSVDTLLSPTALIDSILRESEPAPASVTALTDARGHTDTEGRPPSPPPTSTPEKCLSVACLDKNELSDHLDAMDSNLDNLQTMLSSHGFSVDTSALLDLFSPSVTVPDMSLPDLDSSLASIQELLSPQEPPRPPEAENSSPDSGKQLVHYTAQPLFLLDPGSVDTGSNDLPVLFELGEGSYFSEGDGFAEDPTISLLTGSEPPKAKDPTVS

With `CC(C)=CC1CC(C)CCO1` (stereo unspecified), the result in assay [1], in assay [2], in assay [3], in assay [4], in [5] and in assay [6] was inactive. In addition, the result in assay [7], in assay [8], in assay [9], in assay [10], in assay [11] and in assay [12] was inactive. Moreover, the molecule was classed as inactive in assay [13], in [14], in assay [15], in assay [16], in [17] and in assay [18]. The outcome in assay [19] was inactive.
As for `C=C1[C@H]2CC[C@@H]3[C@H]2C(C)(C)CCC[C@]13C`, the result in [1], in [2], in assay [3], in assay [4], in assay [5] and in [6] was inactive. Moreover, the outcome in [7], in assay [8], in [9], in assay [10], in assay [11] and in [12] was inactive. Besides, the outcome in assay [13], in [14], in [15], in assay [16], in assay [17] and in assay [18] was inactive. For the same molecule, the call in assay [19] and in [20] was inactive.
Take `OCCc1ccncc1`: the result in assay [1], in assay [2], in [3], in assay [4], in [5] and in [6] was inactive. In addition, the molecule was classed as inactive in assay [7], in assay [8], in [9], in [10], in [11] and in assay [12]. Besides, the result in [13], in assay [14], in assay [15], in [16], in [17] and in assay [19] was inactive.
With `O=S(=O)(O)c1ccccc1C=Cc1ccc(-c2ccc(C=Cc3ccccc3S(=O)(=O)O)cc2)cc1`, in assay [1], the AC50 was 40.6 µM (active). The result in [2], in [3], in [4], in assay [5], in [6] and in assay [7] was inactive. Besides, the molecule was called inactive in [8], in [9], in [10], in assay [11], in assay [12] and in assay [13]. Moreover, the result in [14], in assay [15], in assay [16], in assay [17], in assay [19] and in [20] was inactive.
